# From ChEMBL document CHEMBL1961873, “Compounds: GSK PKIS; Assays: Nanosyn kinase panel” (2012)
# Tests used:
# [1] = target: Tyrosine-protein kinase Fyn (Homo sapiens) (UniProt P06241); conditions: at 1 µM
# [2] = target: Tyrosine-protein kinase HCK (Homo sapiens) (UniProt P08631); conditions: at 0.1 µM
# [3] = target: Tyrosine-protein kinase HCK (Homo sapiens) (UniProt P08631); conditions: at 1 µM
# [4] = target: Insulin-like growth factor 1 receptor (Homo sapiens) (UniProt P08069); conditions: at 0.1 µM
# Chain of Insulin-like growth factor 1 receptor (Homo sapiens) (P08069 31-736 limits assumed): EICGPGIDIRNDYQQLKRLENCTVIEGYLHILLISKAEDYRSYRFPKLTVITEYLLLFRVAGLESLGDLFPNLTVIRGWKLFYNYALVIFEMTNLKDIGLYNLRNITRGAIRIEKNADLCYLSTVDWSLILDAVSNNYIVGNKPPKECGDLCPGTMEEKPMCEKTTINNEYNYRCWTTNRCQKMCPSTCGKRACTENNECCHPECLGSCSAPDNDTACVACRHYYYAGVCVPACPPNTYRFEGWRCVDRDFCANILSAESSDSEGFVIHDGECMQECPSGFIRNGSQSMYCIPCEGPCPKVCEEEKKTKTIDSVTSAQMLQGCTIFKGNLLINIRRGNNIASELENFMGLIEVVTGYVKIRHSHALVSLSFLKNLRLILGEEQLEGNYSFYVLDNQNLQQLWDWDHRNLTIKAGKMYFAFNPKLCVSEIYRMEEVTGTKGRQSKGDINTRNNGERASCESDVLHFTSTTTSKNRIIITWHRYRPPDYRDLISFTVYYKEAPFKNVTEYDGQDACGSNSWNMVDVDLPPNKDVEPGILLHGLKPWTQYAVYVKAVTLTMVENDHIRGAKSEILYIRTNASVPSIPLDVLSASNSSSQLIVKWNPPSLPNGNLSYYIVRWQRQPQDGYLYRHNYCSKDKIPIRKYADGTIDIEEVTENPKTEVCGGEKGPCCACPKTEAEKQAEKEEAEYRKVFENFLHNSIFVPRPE
# Chain of Insulin-like growth factor 1 receptor (Homo sapiens) (P08069 741-1367 limits assumed): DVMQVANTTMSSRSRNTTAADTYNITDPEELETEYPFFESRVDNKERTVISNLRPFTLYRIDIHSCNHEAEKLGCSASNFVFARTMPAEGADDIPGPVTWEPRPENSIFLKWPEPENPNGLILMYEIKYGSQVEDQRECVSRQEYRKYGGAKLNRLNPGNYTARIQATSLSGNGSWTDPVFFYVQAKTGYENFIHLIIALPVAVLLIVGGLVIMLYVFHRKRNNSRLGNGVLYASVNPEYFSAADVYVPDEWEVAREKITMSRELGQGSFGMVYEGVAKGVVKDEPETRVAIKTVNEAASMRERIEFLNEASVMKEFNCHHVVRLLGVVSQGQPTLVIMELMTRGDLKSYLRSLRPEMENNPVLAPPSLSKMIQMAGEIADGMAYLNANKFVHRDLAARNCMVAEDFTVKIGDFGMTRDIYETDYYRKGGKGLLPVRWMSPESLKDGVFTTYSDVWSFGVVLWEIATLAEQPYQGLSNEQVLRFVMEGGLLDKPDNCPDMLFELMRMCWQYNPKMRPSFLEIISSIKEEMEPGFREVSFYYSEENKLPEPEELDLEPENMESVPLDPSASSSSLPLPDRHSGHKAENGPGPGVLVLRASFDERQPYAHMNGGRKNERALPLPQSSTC
# [5] = target: Insulin-like growth factor 1 receptor (Homo sapiens) (UniProt P08069); conditions: at 1 µM
# [6] = target: Insulin receptor (Homo sapiens) (UniProt P06213); conditions: at 0.1 µM
# Chain of Insulin receptor (Homo sapiens) (P06213 28-758 limits assumed): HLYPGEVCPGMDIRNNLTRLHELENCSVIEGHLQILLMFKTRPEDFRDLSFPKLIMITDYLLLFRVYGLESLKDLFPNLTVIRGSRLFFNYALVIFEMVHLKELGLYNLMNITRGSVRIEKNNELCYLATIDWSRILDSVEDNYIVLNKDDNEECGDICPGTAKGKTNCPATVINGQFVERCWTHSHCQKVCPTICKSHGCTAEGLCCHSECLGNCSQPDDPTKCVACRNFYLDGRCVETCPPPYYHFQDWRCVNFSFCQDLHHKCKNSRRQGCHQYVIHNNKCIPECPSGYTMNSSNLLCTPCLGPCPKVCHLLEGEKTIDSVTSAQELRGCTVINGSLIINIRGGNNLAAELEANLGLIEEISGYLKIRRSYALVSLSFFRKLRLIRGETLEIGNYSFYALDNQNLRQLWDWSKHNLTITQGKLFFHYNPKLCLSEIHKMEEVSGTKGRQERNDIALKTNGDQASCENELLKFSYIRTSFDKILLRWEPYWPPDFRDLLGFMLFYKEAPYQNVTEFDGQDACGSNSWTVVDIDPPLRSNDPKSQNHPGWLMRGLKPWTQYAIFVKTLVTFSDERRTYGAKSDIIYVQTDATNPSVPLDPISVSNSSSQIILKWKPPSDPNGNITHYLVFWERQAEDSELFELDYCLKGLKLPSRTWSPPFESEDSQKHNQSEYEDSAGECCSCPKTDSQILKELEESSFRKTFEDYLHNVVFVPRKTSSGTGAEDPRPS
# Chain of Insulin receptor (Homo sapiens) (P06213 763-1382 limits assumed): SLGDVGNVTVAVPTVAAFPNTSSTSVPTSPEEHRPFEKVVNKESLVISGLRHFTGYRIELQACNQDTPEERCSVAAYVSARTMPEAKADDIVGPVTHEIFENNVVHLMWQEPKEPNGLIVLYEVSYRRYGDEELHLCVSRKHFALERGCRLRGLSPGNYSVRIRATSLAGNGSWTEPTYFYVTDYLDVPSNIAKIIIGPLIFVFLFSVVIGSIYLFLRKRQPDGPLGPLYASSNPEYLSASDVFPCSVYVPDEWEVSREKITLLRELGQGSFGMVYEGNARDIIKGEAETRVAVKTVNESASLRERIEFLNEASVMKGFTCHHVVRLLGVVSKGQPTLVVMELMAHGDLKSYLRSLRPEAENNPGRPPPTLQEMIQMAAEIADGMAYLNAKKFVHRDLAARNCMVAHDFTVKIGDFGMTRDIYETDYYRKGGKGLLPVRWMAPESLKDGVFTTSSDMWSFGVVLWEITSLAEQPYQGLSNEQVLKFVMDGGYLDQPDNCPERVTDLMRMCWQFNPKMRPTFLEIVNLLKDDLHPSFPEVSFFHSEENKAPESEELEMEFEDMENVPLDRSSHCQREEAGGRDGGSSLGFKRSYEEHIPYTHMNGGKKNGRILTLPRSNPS
# [7] = target: Insulin receptor (Homo sapiens) (UniProt P06213); conditions: at 1 µM
# [8] = target: Insulin receptor-related protein (Homo sapiens) (UniProt P14616); conditions: at 0.1 µM
# Chain of Insulin receptor-related protein (Homo sapiens) (P14616 27-742 limits assumed): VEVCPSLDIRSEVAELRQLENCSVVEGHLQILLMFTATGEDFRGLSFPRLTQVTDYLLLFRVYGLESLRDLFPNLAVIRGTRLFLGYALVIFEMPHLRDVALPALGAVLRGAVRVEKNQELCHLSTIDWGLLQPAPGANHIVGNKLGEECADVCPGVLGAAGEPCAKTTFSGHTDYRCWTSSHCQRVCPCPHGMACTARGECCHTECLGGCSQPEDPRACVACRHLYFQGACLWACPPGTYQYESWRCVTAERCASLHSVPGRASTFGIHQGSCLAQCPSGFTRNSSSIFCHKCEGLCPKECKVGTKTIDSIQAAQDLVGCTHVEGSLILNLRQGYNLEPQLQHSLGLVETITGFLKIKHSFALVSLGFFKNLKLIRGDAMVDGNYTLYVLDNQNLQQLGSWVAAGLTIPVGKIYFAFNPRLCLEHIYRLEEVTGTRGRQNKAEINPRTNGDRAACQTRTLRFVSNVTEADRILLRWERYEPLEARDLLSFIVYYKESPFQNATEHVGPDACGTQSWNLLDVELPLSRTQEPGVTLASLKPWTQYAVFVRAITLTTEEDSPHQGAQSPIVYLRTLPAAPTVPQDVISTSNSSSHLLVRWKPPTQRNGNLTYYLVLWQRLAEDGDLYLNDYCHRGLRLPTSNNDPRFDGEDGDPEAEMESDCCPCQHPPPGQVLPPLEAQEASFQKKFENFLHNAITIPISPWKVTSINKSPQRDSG
# Chain of Insulin receptor-related protein (Homo sapiens) (P14616 747-1297 limits assumed): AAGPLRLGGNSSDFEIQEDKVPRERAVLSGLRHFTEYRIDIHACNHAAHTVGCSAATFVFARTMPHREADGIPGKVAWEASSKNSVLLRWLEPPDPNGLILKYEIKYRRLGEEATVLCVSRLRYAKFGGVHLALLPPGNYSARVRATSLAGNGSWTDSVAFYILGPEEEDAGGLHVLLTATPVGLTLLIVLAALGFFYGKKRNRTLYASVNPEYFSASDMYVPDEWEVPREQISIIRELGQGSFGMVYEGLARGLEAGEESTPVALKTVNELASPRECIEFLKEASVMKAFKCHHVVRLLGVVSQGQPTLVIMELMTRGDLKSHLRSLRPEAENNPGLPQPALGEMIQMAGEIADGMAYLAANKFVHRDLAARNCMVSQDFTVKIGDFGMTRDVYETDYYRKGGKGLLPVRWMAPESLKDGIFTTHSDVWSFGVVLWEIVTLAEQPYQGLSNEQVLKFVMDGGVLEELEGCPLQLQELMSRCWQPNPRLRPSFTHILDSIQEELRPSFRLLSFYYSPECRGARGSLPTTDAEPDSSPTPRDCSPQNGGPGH
# [9] = target: Insulin receptor-related protein (Homo sapiens) (UniProt P14616); conditions: at 1 µM
# [10] = target: T1, Tyrosine-protein kinase ITK/TSK (Homo sapiens) (UniProt Q08881); conditions: at 0.1 µM;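 also: mean percent inhibition of ITK from the GSK PKIS screen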
# T1 sequence (whole entry): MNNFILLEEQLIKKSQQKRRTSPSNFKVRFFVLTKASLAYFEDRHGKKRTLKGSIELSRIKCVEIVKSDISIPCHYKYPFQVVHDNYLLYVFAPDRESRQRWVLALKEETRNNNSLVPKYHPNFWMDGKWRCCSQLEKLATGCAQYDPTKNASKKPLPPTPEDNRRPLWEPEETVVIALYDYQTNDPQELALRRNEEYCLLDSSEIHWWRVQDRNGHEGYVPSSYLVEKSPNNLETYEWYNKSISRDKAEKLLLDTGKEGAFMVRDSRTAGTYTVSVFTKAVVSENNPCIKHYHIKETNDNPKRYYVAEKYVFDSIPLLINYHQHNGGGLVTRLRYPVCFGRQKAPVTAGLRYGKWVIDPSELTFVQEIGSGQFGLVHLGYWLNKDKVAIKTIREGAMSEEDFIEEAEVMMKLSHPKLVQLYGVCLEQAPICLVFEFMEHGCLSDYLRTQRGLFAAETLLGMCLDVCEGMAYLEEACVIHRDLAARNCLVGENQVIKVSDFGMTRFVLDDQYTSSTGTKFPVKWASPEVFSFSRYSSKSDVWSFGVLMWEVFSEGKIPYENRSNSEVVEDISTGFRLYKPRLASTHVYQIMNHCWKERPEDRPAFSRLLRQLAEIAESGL
# Chain of Tyrosine-protein kinase HCK (Homo sapiens) (P08631 2-526 limits assumed): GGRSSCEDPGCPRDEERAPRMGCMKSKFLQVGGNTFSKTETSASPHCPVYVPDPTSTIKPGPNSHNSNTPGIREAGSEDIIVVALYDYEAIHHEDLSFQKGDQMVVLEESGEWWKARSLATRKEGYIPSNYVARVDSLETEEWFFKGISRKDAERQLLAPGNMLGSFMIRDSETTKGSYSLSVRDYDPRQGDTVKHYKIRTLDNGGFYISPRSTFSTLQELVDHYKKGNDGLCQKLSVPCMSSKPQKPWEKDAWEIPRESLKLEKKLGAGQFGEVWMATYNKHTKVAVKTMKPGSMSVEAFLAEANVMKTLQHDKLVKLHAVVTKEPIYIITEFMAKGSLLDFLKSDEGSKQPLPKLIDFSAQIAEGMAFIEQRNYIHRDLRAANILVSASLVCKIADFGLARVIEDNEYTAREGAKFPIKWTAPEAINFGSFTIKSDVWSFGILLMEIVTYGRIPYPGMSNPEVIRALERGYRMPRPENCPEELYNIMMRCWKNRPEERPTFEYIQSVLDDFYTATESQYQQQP
# Chain of Tyrosine-protein kinase Fyn (Homo sapiens) (P06241 2-537 limits assumed): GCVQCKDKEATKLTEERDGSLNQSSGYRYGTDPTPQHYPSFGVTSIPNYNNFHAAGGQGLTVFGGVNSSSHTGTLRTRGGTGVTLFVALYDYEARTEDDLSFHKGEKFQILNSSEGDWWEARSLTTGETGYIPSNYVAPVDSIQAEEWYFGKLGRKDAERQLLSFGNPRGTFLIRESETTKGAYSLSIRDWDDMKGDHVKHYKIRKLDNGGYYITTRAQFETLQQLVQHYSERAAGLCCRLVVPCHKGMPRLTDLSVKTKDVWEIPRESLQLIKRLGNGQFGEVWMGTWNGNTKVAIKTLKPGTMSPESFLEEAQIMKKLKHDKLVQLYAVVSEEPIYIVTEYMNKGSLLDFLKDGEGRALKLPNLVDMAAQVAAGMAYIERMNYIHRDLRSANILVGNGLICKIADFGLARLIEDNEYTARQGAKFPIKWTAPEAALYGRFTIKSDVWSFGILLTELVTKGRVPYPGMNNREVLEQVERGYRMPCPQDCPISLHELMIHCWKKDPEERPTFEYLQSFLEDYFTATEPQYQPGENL
SMILES,inhibition [1] [%],inhibition [2] [%],inhibition [3] [%],inhibition [4] [%],inhibition [5] [%],inhibition [6] [%],inhibition [7] [%],inhibition [8] [%],inhibition [9] [%],inhibition [10] [%]
Nc1nccc(C#Cc2cncnc2Nc2ccc(OCc3cccc(F)c3)c(Cl)c2)n1,2.19,5.32,10.2,3.97,4.12,3.13,4.44,8.14,1.12,1.89
Cc1cc(O)cc(C)c1/C=C/c1cncc(C(=O)N(C)C)c1,4.2,4.54,10.8,2.54,5.15,2.68,0.32,2.71,1,1.43
Nc1nccc(-c2c(-c3ccc(F)cc3)ncn2CCCN2CCOCC2)n1,4.47,5.16,6.92,9.8,8.95,0.02,3.74,2.13,5.23,1.35
NS(=O)(=O)c1ccc(NC=C2C(=O)Nc3ccc4ncsc4c32)cc1,26.5,12.2,43.8,12.2,26.7,6.96,29.7,3.96,6.03,2.7
CN(C)C(=O)O[C@H]1CN[C@H](C#Cc2cc3ncnc(Nc4ccc(OCc5cccc(F)c5)c(Cl)c4)c3s2)C1,1.7,4.49,10.5,3.22,2.88,4.02,3.06,0.79,1.4,1.49
Cc1ccc(Nc2ccnc(Nc3cccc(C(N)=O)c3)n2)cc1O,89.4,58.8,83.5,-3.28,17.2,3.53,13.7,2.88,3.49,-2.42
CCn1c(-c2nonc2N)nc2c(C#CC(C)(C)O)nc(OCCNC)cc21,4.65,5.42,8.69,5.39,3.53,6.39,5.58,0.83,1.9,0.63
NC(=O)c1cccc(Nc2nccc(Nc3cccc(F)c3)n2)c1,43.2,3.16,30.8,1.8,20.9,4.46,21.1,-0.57,1.15,-0.24
CCn1c(-c2nonc2N)nc2ccc(F)cc21,4.14,4.97,7.63,4.55,8.11,5.06,5.22,4.24,3.56,2.15
O=C1Nc2ccc(-c3cccnc3)cc2C1=Cc1cc(Br)c(O)c(Br)c1,10.5,3.63,11.1,3.8,4.14,3.63,0.1,4.28,2.51,1.58
CS(=O)(=O)Nc1cccc(-c2ccc3c(NC(=O)C4CC4)n[nH]c3c2)c1,3.25,3.53,3.03,1.3,-1.63,2.96,4.14,-0.36,-1.26,0.53
O=C1Nc2ccccc2/C1=C/Nc1ccc2[nH]c(=O)[nH]c2c1,10.9,7.89,21.5,7.08,24.8,8.02,32.4,3.85,6.41,1.78
COc1cccc(-n2ncc3c(N/N=C/c4ccc(S(C)(=O)=O)cc4)ncnc32)c1,69.8,17,55.7,-6.32,-5.27,2.59,1.06,0.2,0.63,-2.33
CCS(=O)(=O)c1ccc(OC)c(Nc2ncc(-c3cccc(OC)c3)o2)c1,76.5,21.1,67.2,2.1,4.95,0.3,5.78,3.08,3.36,1.61
O=S(=O)(CCOCc1ccc(-c2ccc3ncnc(Nc4ccc(OCc5cccc(F)c5)c(Cl)c4)c3c2)o1)c1ccccc1,0.6,3.81,6.35,13,8.7,1.87,3.13,-2.12,0.31,-0.7
CS(=O)(=O)CCNCc1nc(-c2ccc3ncnc(Nc4ccc(OCc5cccc(C(F)(F)F)c5)cc4)c3c2)cs1,3.35,3.91,5.68,4.43,3.36,1.31,3.15,-0.71,1.53,1.21
COC(=O)Nc1nc2cc(Oc3ccc(NC(=O)Nc4cccc(Br)c4)cc3)ccc2[nH]1,9.52,6.2,6.79,3.08,2.4,1.48,5.63,1.82,-1.05,1.01

SMILES,inhibition [1] [%],inhibition [2] [%],inhibition [3] [%],inhibition [4] [%],inhibition [5] [%],inhibition [6] [%],inhibition [7] [%],inhibition [8] [%],inhibition [9] [%],inhibition [10] [%]
C[C@@H](Oc1cc(-n2cnc3ccc(OCC4CCN(C)CC4)cc32)sc1C(N)=O)c1ccccc1C(F)(F)F,12.6,3.31,32.6,-4.89,-1.61,-0.09,1.24,-3.02,-2.86,-1.81
Cc1ccc(C(=O)NC2CC2)cc1-c1ccc2[nH]ncc2c1,0.93,-3.84,-2.13,29.6,-5.48,0.44,-2.94,-3.94,-4.42,-2.18
[O-][S+]1CCN(Cc2ccc(-c3ccc4ncnc(Nc5ccc(OCc6ccccc6)c(Cl)c5)c4c3)o2)CC1,4.61,2.6,3.96,14.4,10.7,2,3.55,-1.65,0.75,0.08
Cc1ccc(NC(=O)CC2CC2)cc1-c1ccc(C(=O)NCC2CC2)cc1,5.9,9,10.3,1.36,2.09,2.71,5.25,2.99,3.28,1.08
c1ccc(Nc2ncc(-c3ccccc3)o2)cc1,15.1,6.83,13.3,7.16,5.2,4.8,6.98,2.31,2.61,0.38
CC(C)c1ccc(Nc2nccc(-c3cnn4ncccc34)n2)cc1,6.49,4,8.83,11.8,53.1,10.2,48.2,2.81,8.71,0.75
COc1cc(/C=N/Nc2ncnc3c2cnn3C(C)C)ccc1O,40.2,7.16,32.6,9.1,7.79,2.75,2.59,-1.25,2.79,1.18
COc1cc2ncnc(Nc3ccc4c(cnn4Cc4ccccc4)c3)c2cc1OC,35.7,11.4,48.5,-1.14,-0.72,2.75,3.75,0.39,2.09,0.88
Cc1nc(-c2ccccc2)n2nc(NCCCN3CCOCC3)ncc12,4.98,3.98,4.67,3.15,1.6,0.32,2.69,-0.73,1.44,0.99
COC(=O)c1ccc2c(c1)C(=Cc1cc(Br)c(O)c(Br)c1)C(=O)N2,22.5,5.59,18.3,3.29,2.72,3.96,3.99,1.56,1.64,2.44
Cc1ccc2c(c1)/C(=N/Nc1ccc(S(N)(=O)=O)cc1)C(=O)N2,0.85,1.4,6.19,-1.37,-2.24,-0.03,1.98,-1.32,-0.18,0.66
COc1cc(Nc2nccc(-c3cnn4ncccc34)n2)cc(OC)c1,40.3,5.71,32.8,13.8,65.4,12.3,70,3.56,22.1,0.74
COc1cc2ncn(-c3cc(OCc4ccccc4S(C)(=O)=O)c(C#N)s3)c2cc1OC,76.8,16.2,61.8,4.3,5.83,5.14,5.1,3.69,3.13,2.84
COc1cccc(-n2ncc3c(N/N=C/c4ccc(C)cc4)ncnc32)c1,16.5,7.32,16.2,5.92,22.9,21.4,82.2,2.51,15.3,2.28
CCOc1nccc2c1nc(-c1nonc1N)n2CC,3.27,4.58,11.4,7.26,7.09,0.75,-1.17,1.03,2.48,1.74
FC(F)(F)c1ccc(-c2nn3ncccc3c2-c2ccnc(Nc3ccc4c(c3)OCCO4)n2)cc1,21.2,0.59,15.1,-3.01,-2.92,0.23,0.63,-0.78,0.97,5.77
